In all, about 39,000 compounds went through this assay and about 3,300 (8.5%) were called active. The sample holds actives, similar compounds and a random draw of the others, so the mix is not that of the screen.
tested on: HepG2; assay: cytotoxicity call (relative viability < 0.9); details: 10 µM

SMILES	cytotoxicity call
COc1cccc(NC(=O)N[C@H]2CC[C@@H](CC(=O)N3CCOCC3)O[C@H]2CO)c1	inactive
COc1ccc(S(=O)(=O)Nc2ccc3c(c2)C(=O)N([C@H](C)CO)C[C@@H](C)[C@H](CN(C)C(=O)Nc2cccc4ccccc24)OCCCC[C@@H](C)O3)cc1	inactive
Cc1ccc(S(=O)(=O)Nc2ccc3c(c2)C(=O)N([C@@H](C)CO)C[C@H](C)[C@H](CN(C)Cc2ccncc2)OCCCC[C@H](C)O3)cc1	inactive
C[C@@H]1CCCCO[C@@H](CN(C)C(=O)Nc2ccc(F)cc2)[C@H](C)CN([C@H](C)CO)C(=O)c2cc(NS(=O)(=O)c3ccc(Cl)cc3)ccc2O1	active
Cc1ccc(S(=O)(=O)N(C)C[C@H]2Oc3ccc(NC(=O)NC(C)C)cc3CC(=O)N([C@H](C)CO)C[C@@H]2C)cc1	inactive
C[C@@H]1CN([C@H](C)CO)C(=O)Cc2cc(NC(=O)CCCCCC(=O)Nc3ccccc3N)ccc2O[C@H]1CN(C)Cc1ccc(Oc2ccccc2)cc1	inactive
C[C@@H]1CCCCO[C@@H](CN(C)C(=O)Cc2ccccc2)[C@H](C)CN([C@@H](C)CO)C(=O)c2cc(NS(=O)(=O)c3cccs3)ccc2O1	inactive
O=C(C[C@@H]1C=C[C@@H](NC(=O)c2cccnc2)[C@@H](CO)O1)NCc1ccncn1	inactive
COc1cccc(S(=O)(=O)Nc2ccc3c(c2)[C@@H]2C[C@H](CC(=O)N4CCCCC4)O[C@@H](CO)[C@@H]2O3)c1	inactive
C[C@@H]1CN([C@@H](C)CO)C(=O)c2cc(NS(C)(=O)=O)ccc2O[C@@H]1CN(C)Cc1ccc(C(=O)O)cc1	inactive
COC(=O)C1=C(C)NC(C)=C(C(=O)OC)C1c1ccccc1[N+](=O)[O-]	inactive
C[C@H](CO)N1C[C@H](C)[C@@H](CN(C)S(=O)(=O)c2ccc(F)cc2)OCCCC[C@H](C)Oc2ccc(NC(=O)C3CCCCC3)cc2C1=O	inactive
Cc1ccc(S(=O)(=O)n2cc([C@@H]3CC(=O)N(C(=O)OCc4ccccc4)[C@@H]3C(=O)Nc3cccc4cccnc34)c3ccccc32)cc1	inactive
COc1ccc(NC(=O)N(C)C[C@H]2Oc3ccc(NC(=O)CCN4CCOCC4)cc3C(=O)N([C@H](C)CO)C[C@@H]2C)cc1	inactive
Cn1cnc(S(=O)(=O)N2C[C@@H](O)COC[C@H]3O[C@H](CC(=O)NC4Cc5ccccc5C4)CC[C@@H]32)c1	inactive
COc1ccc(C#Cc2ccc3c(c2)O[C@H](CN(C)S(=O)(=O)c2ccccc2F)[C@@H](C)CN([C@H](C)CO)S3(=O)=O)cc1	inactive
C[C@H]1CN([C@@H](C)CO)C(=O)c2cc(NS(=O)(=O)c3cn(C)cn3)ccc2O[C@@H]1CN(C)S(=O)(=O)c1ccc(F)cc1	inactive
COc1ccc(C(=O)Nc2ccc3c(c2)C(=O)N(C)[C@H]2CC[C@@H](CC(=O)NCC4CC4)O[C@H]2CO3)cc1	inactive
C[C@@H]1CCCCO[C@H](CN(C)CC2CCCCC2)[C@@H](C)CN([C@H](C)CO)C(=O)c2cc(NC(=O)Nc3ccc4c(c3)OCO4)ccc2O1	inactive
Nc1ncn([C@@H]2O[C@H](CO)[C@@H](O)[C@H]2O)c(=O)n1	active
CC(=O)N(C)C[C@@H]1Oc2cc(C#CCN(C)C)ccc2S(=O)(=O)N([C@@H](C)CO)C[C@@H]1C	inactive
C[C@H](CO)N1C[C@H](C)[C@H](CN(C)C(=O)Cc2ccccn2)Oc2cc(-c3ccc(C(=O)N(C)C)cc3)ccc2S1(=O)=O	inactive
COc1ccc(S(=O)(=O)Nc2ccc3c(c2)C(=O)N([C@H](C)CO)C[C@H](C)[C@H](CN(C)Cc2ccc(C(F)(F)F)cc2)OCCCC[C@@H](C)O3)cc1	active
C[C@H](CO)N1C[C@H](C)[C@H](CN(C)C(=O)Nc2ccc3c(c2)OCO3)Oc2cc(C#Cc3cccnc3)ccc2S1(=O)=O	inactive
COc1cccc2c1C(=O)c1c(O)c3c(c(O)c1C2=O)C[C@@](O)(C(=O)CO)C[C@@H]3O[C@H]1C[C@H](N)[C@@H](O)[C@H](C)O1	active

SMILES	cytotoxicity call
C[C@@H]1CN([C@@H](C)CO)C(=O)Cc2cc(NS(=O)(=O)c3ccccc3)ccc2O[C@H]1CN(C)Cc1ccc(Cl)c(Cl)c1	active
C[C@H](CO)N1C[C@H](C)[C@@H](CN(C)S(=O)(=O)c2ccc(F)cc2)Oc2cc(C#Cc3ccncc3)ccc2S1(=O)=O	inactive
Cn1c(=O)c2[nH]cnc2n(C)c1=O.NCCN	inactive
CC1(C)C=Cc2c(nc3ccccc3c2NCc2ccccc2)C1	active
C[C@@H]1CCCCO[C@H](CN(C)Cc2ccc(C(=O)O)cc2)[C@H](C)CN([C@@H](C)CO)C(=O)c2cc(NS(=O)(=O)c3ccc(Cl)cc3)ccc2O1	inactive
C[C@@H]1CN([C@H](C)CO)C(=O)Cc2cc(NS(=O)(=O)c3ccc(Cl)cc3)ccc2O[C@H]1CN(C)Cc1ccc(-c2ccccc2)cc1	inactive
C[C@H]1CN([C@@H](C)CO)C(=O)Cc2cc(NS(=O)(=O)c3ccc(F)cc3)ccc2O[C@H]1CN(C)C(=O)Nc1cccc2ccccc12	inactive
NCc1ccc(-c2nc3ccccc3o2)cc1	inactive
O=C(O)c1cc(=O)cc[nH]1	inactive
C[C@H](CO)N1C[C@H](C)[C@H](CN(C)S(=O)(=O)c2ccc(Cl)cc2)Oc2c(NC(=O)c3cnccn3)cccc2C1=O	inactive
COCC(=O)Nc1ccc2c(c1)C(=O)N(C)C[C@@H](OC)[C@H](C)CN(C(=O)Cc1ccccn1)[C@H](C)CO2	inactive
C[C@@H]1CN([C@@H](C)CO)C(=O)c2cc(NC(=O)Nc3ccc(C(F)(F)F)cc3)ccc2O[C@@H]1CN(C)Cc1ccccc1	active
C[C@@H]1CCCCO[C@@H](CN(C)Cc2ccncc2)[C@@H](C)CN([C@@H](C)CO)C(=O)c2cc(NC(=O)CCC(F)(F)F)ccc2O1	inactive
O=C(O)Cn1nc2ccccc2n1	inactive
Cc1noc(C)c1S(=O)(=O)Nc1ccc2c(c1)C(=O)N([C@@H](C)CO)C[C@H](C)[C@@H](CN(C)C(=O)NC1CCCCC1)O2	inactive
COc1ccc(S(=O)(=O)Nc2ccc3c(c2)C(=O)N([C@@H](C)CO)C[C@H](C)[C@@H](CN(C)Cc2ccc4c(c2)OCO4)OCCCC[C@H](C)O3)cc1	inactive
COCC#Cc1ccc([C@H]2[C@H](CO)N3C(=O)CN(C(=O)c4ccncc4)C[C@@H]23)cc1	inactive
C[C@@H]1CCCCO[C@H](CN(C)CC2CCCCC2)[C@H](C)CN([C@H](C)CO)C(=O)c2cc(NS(=O)(=O)c3ccccc3)ccc2O1	inactive
C[C@H]1CCCCO[C@H](CN(C)C(=O)c2ccccc2)[C@@H](C)CN([C@@H](C)CO)C(=O)c2cc(NC(=O)NC3CCCCC3)ccc2O1	inactive
C[C@H]1CN([C@@H](C)CO)C(=O)Cc2cc(NC(=O)Cc3cn(C)c4ccccc34)ccc2O[C@@H]1CN(C)S(C)(=O)=O	inactive
CCS(=O)(=O)N1C[C@]2(CCN(CC2)C(=O)c2cccnc2)c2c(n(c3cc(ccc23)OC)C)[C@@H]1CO	inactive
Cc1ccc(S(=O)(=O)N(C)C[C@H]2Oc3ccc(NS(=O)(=O)c4ccccc4)cc3CC(=O)N([C@H](C)CO)C[C@@H]2C)cc1	inactive
COc1ccc(S(=O)(=O)N(C)C[C@@H]2Oc3ccc(NS(=O)(=O)c4c(C)noc4C)cc3CC(=O)N([C@H](C)CO)C[C@@H]2C)cc1	inactive
C=c1cc(C)ccc1=C1NN=C(NC(=O)CC)O1	inactive
Cc1noc(C)c1NC(=O)Nc1ccc2c(c1)C(=O)N([C@H](C)CO)C[C@H](C)[C@@H](CN(C)S(=O)(=O)c1ccccc1)O2	inactive
